The record followed here is article PMC7862700, “An all-to-all approach to the identification of sequence-specific readers for epigenetic DNA modifications on cytosine”.

Assay in all cases: DAPPL (digital affinity profiling via proximity ligation, sequencing); 10 mM Tris-HCl pH 7.5, 50 mM NaCl, 1 mM DTT, 4% glycerol, room temperature, 30 min; GST-TFs on glutathione beads, 16-mer random dsDNA library, 0.1% formaldehyde crosslink after washing; high values mean tight binding
Conditions in all cases: protein: recombinant; tags: N-terminal GST; dsDNA, one strand shown

Assay [1] concerns the target T1, ERF (Homo sapiens, UniProt P50548 1-548).
T1 sequence: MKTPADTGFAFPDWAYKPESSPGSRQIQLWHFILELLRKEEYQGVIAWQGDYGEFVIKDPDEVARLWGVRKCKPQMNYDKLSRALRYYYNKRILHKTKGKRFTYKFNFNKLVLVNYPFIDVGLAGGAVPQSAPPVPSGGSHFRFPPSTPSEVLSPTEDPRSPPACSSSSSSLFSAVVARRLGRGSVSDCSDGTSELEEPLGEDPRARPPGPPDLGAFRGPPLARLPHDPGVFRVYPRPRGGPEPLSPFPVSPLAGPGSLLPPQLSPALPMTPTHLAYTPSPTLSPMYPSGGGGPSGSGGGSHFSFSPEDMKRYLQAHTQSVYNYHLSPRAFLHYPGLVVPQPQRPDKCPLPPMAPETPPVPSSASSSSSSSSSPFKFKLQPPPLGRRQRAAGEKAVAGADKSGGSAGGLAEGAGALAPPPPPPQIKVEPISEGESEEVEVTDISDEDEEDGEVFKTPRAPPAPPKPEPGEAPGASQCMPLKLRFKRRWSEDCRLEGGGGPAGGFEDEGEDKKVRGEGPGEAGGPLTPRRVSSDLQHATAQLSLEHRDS
The gist of the method:
(§1)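 Binding signal is given per hexamer as its read frequency for a factor divided by its frequency in the tag-only sample. GST-fused human transcription factors were expressed in yeast, captured on glutathione beads, barcoded with DNA and pooled with that sample, then incubated with 200 nmole of a 16-mer random double-stranded DNA library in Tris/NaCl/DTT/glycerol buffer for 30 min at room temperature. The pools were then washed, crosslinked, proximity-ligated, amplified by PCR and sequenced on an Illumina NextSeq500.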

Assay [2] concerns the target T2, ETV3L (Homo sapiens, UniProt Q6ZN32 1-361).
T2 sequence: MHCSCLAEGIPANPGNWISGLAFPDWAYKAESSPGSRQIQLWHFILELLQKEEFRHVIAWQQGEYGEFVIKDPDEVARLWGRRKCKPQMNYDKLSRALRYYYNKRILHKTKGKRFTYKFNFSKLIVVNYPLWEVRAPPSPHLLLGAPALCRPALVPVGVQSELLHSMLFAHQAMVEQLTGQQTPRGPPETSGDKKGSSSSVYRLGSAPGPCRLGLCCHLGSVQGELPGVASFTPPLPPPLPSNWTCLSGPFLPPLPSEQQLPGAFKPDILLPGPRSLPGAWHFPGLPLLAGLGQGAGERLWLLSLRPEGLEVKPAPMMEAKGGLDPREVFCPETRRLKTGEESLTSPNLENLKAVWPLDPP
The procedure, abridged:
as §1

The target of assay [3] is T3, ETS2 (Homo sapiens, UniProt P15036 1-469).
T3 sequence: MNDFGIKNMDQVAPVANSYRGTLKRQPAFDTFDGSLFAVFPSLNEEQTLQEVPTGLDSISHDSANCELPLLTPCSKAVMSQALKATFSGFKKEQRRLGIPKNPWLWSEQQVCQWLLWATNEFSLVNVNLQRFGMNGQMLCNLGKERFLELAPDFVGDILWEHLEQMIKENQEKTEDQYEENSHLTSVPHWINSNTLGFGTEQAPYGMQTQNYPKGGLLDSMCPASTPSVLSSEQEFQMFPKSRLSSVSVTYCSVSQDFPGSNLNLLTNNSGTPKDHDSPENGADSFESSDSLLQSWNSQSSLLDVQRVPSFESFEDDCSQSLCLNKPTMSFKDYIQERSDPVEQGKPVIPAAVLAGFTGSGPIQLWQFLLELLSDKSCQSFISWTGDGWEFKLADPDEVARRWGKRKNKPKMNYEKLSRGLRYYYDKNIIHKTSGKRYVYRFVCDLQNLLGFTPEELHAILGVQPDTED
The procedure, abridged:
as §1

Assay [4] has as its target T4, SPDEF (Homo sapiens, UniProt O95238 1-335).
T4 sequence: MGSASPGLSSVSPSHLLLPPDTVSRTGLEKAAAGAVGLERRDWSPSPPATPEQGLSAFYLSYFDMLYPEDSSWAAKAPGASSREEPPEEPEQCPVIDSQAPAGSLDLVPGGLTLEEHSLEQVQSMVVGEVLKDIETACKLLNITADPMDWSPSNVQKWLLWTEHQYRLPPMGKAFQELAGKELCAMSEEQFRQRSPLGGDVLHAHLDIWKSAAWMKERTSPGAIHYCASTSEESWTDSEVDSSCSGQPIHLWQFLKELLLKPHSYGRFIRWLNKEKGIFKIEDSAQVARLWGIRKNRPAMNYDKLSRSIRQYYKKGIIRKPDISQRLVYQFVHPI
The gist of the method:
as §1

The target of assay [5] is T5, ETV7 (Homo sapiens, UniProt Q9Y603 1-341).
T5 sequence: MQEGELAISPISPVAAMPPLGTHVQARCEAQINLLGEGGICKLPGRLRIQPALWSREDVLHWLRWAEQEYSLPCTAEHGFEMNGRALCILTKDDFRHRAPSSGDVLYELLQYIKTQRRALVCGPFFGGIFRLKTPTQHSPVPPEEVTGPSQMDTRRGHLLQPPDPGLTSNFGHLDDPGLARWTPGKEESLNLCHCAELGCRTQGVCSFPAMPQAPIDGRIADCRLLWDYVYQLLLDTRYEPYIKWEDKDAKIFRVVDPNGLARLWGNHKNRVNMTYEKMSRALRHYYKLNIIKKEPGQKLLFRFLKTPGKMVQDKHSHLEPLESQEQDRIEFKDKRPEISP
The procedure, abridged:
as §1

In assay [6] the target is T6, ELF5 (Homo sapiens, UniProt Q9UKW6-2 1-255).
T6 sequence: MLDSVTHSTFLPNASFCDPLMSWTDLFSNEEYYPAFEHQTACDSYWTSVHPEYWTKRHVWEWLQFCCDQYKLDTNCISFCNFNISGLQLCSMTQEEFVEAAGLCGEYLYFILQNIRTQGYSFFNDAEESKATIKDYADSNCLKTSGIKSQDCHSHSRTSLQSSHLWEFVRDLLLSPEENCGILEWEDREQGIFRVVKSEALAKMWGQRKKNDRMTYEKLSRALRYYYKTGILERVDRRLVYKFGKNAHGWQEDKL
The procedure, abridged: as §1

Assay [7] has as its target T7, ETV3 (Homo sapiens, UniProt P41162-2 1-143).
T7 sequence: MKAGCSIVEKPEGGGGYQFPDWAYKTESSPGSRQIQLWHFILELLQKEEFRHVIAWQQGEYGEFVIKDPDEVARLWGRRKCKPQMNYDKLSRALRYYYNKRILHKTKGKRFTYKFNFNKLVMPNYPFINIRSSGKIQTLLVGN
The procedure, abridged: as §1

In assay [8] the target is ETV6 (Homo sapiens, UniProt P41212 1-452). The gist of the method:
as §1

Sequence of ETV6 (P41212 whole entry): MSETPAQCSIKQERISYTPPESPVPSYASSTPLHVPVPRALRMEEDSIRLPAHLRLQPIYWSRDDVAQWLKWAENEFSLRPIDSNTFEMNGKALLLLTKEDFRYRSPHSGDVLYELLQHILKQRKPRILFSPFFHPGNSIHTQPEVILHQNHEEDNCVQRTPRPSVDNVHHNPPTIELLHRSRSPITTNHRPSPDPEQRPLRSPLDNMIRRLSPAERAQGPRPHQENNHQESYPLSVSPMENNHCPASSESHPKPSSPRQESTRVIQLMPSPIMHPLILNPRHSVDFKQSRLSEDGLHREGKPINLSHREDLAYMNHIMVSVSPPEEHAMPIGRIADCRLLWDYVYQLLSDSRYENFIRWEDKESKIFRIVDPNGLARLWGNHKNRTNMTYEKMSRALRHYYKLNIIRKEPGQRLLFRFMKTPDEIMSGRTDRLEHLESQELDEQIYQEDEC

With ATCCTC, the binding signal in assay [1] was 1.34 fold enrichment (6-mer frequency, TF over GST control); in assay [2], 1.53 fold enrichment (6-mer frequency, TF over GST control); in assay [3], 1.41 fold enrichment (6-mer frequency, TF over GST control); in assay [4], 1.56 fold enrichment (6-mer frequency, TF over GST control); in assay [5] it was 1.46 fold enrichment (6-mer frequency, TF over GST control); in assay [6] it was 1.95 fold enrichment (6-mer frequency, TF over GST control). The binding signal in assay [7] was 1.51 fold enrichment (6-mer frequency, TF over GST control); in assay [8], 1.37 fold enrichment (6-mer frequency, TF over GST control).
TATTCA: the binding signal in assay [1] is 1.36 fold enrichment (6-mer frequency, TF over GST control); in assay [2] it was 1.43 fold enrichment (6-mer frequency, TF over GST control); in assay [3], 1.34 fold enrichment (6-mer frequency, TF over GST control); in assay [4] it was 1.28 fold enrichment (6-mer frequency, TF over GST control); in assay [5], 1.23 fold enrichment (6-mer frequency, TF over GST control); in assay [6], 1.24 fold enrichment (6-mer frequency, TF over GST control). For the same sequence, the binding signal in assay [7] was 1.23 fold enrichment (6-mer frequency, TF over GST control); in assay [8], 1.3 fold enrichment (6-mer frequency, TF over GST control).
Turning to TAGTTT, the binding signal in assay [1] was 1.36 fold enrichment (6-mer frequency, TF over GST control); in assay [2], 1.31 fold enrichment (6-mer frequency, TF over GST control); in assay [3] it was 1.19 fold enrichment (6-mer frequency, TF over GST control); in assay [4], 1.16 fold enrichment (6-mer frequency, TF over GST control); in assay [5], 1.19 fold enrichment (6-mer frequency, TF over GST control); in assay [6], 1.18 fold enrichment (6-mer frequency, TF over GST control). The binding signal was 1.32 fold enrichment (6-mer frequency, TF over GST control) in assay [7] and 1.23 fold enrichment (6-mer frequency, TF over GST control) in assay [8].
For the sequence CTCCTC, the binding signal in assay [1] was 1.32 fold enrichment (6-mer frequency, TF over GST control); in assay [2] it was 1.61 fold enrichment (6-mer frequency, TF over GST control); in assay [3] it was 1.33 fold enrichment (6-mer frequency, TF over GST control); in assay [4] it was 1.29 fold enrichment (6-mer frequency, TF over GST control); in assay [5] it was 1.29 fold enrichment (6-mer frequency, TF over GST control); in assay [6], 1.32 fold enrichment (6-mer frequency, TF over GST control). For the same sequence, the binding signal in assay [7] is 1.22 fold enrichment (6-mer frequency, TF over GST control); in assay [8] it was 1.38 fold enrichment (6-mer frequency, TF over GST control).
For the sequence CGTTTC, the binding signal in assay [1] is 1.74 fold enrichment (6-mer frequency, TF over GST control); in assay [2], 1.64 fold enrichment (6-mer frequency, TF over GST control); in assay [3], 1.74 fold enrichment (6-mer frequency, TF over GST control); in assay [4], 1.75 fold enrichment (6-mer frequency, TF over GST control); in assay [5], 1.98 fold enrichment (6-mer frequency, TF over GST control); in assay [6], 2.04 fold enrichment (6-mer frequency, TF over GST control). Further, the binding signal in assay [7] is 1.83 fold enrichment (6-mer frequency, TF over GST control); in assay [8], 1.95 fold enrichment (6-mer frequency, TF over GST control).
Regarding TTATTG, the binding signal in assay [1] was 1.37 fold enrichment (6-mer frequency, TF over GST control); in assay [2], 1.37 fold enrichment (6-mer frequency, TF over GST control); in assay [3] it was 1.27 fold enrichment (6-mer frequency, TF over GST control); in assay [4] it was 1.21 fold enrichment (6-mer frequency, TF over GST control); in assay [5], 1.4 fold enrichment (6-mer frequency, TF over GST control); in assay [6] it was 1.2 fold enrichment (6-mer frequency, TF over GST control). The binding signal in assay [7] was 1.34 fold enrichment (6-mer frequency, TF over GST control); in assay [8], 1.27 fold enrichment (6-mer frequency, TF over GST control).
Take GCTTCT: the binding signal in assay [1] was 1.64 fold enrichment (6-mer frequency, TF over GST control); in assay [2] it was 1.37 fold enrichment (6-mer frequency, TF over GST control); in assay [3] it was 1.5 fold enrichment (6-mer frequency, TF over GST control); in assay [4], 1.34 fold enrichment (6-mer frequency, TF over GST control); in assay [5], 1.43 fold enrichment (6-mer frequency, TF over GST control); in assay [6], 1.56 fold enrichment (6-mer frequency, TF over GST control). The binding signal in assay [7] is 1.4 fold enrichment (6-mer frequency, TF over GST control); in assay [8], 1.45 fold enrichment (6-mer frequency, TF over GST control).
